Measurements: PubChem BioAssay (Tox21)
Inconclusive results are not listed. Entries that show only a call come without a potency. The source made the active and inactive calls. Calls follow the shape of the full dose curve.
Potency is read from the fitted curve at half-maximal effect.

Assay: qHTS assay to identify small molecule antagonists of the estrogen receptor alpha (ER-alpha) signaling pathway using the BG1 cell line (AID 743080);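 also: BG1 cells stimulated with 17beta-estradiol alongside compound; nearly all actives have a fitted effect of over 25% in size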
Conditions: BG1Luc4E2 ERE-luciferase antagonist mode, luminescence; series mostly up to 70.3 µM
Source text: National Center for Advancing Translational Sciences [NCATS]
NIH Chemical Genomics Center [NCGC]
U.S. Environmental Protection Agency [EPA]
National Institutes of Environmental Health Sciences [NIEHS]
National Toxicology Program [NTP]
U.S. Food and Drug Administration [FDA]
Estrogen receptor (ER), a nuclear hormone receptor, plays an important role in development, metabolic homeostasis and reproduction. Endocrine disrupting chemicals (EDCs) and their interactions with steroid hormone receptors like ER causes disruption of normal endocrine function. Therefore, it is important to understand the effect of environmental chemicals on the ER signaling pathway. To identify ER antagonists, BG1-Luc-4E2 cell line (provided by Dr. Michael Denison from University of California) has been used to screen the Tox21 10K compound library. BG1Luc4E2 cell line endogenously expresses full-length ER-alpha and is stably transfected with a plasmid containing four estrogen responsive elements (ERE) upstream of a luciferase reporter gene.
Tox21 Assay Protocol Summary:
BG1-Luc-4E2 cells were cultured in phenol red free assay medium containing 10% charcoal stripped FBS for 5 days before the assay was performed. The cells were dispensed at 4,000 cells/4 uL of assay medium per well into white wall/solid-bottom 1536-well plates using a Multidrop Combi (ThermoFisher Scientific, Waltham, MA) dispenser. The assay plates were incubated at a 37C and 5% CO2 for 24 h, and then 23 nL of compounds dissolved in DMSO, positive controls or DMSO only was transferred to the assay plate using a Pintool station (Kalypsys, San Diego, CA), followed by addition of 1 uL of 17beta-estradiol in assay medium using a Flying Reagent Dispenser (Aurora Discovery, San Diego, CA). After the plates were incubated at 37 C and 5% CO2 for 21.5 h, 1 uL of CellTiter-Fluor reagent (Promega, Madison, WI) of measuring cytotoxicity was added using Flying Reagent Dispenser (FRD) to each well. The assay plates were incubated at 37 C and 5% CO2 for additional 30 min and the fluorescence intensity was quantified by a ViewLux plate reader (PerkinElmer, Shelton, CT). For measuring luciferase reporter gene activity, 4 uL of ONE-Glo reagent (Promega) was added to each plate using an FRD and luminescence was quantified by a ViewLux plate reader after 30 min incubation at room temperature.
For `CC(=O)CC(c1ccc(Cl)cc1)c1c(O)c2ccccc2oc1=O` (stereo not given), the Potency was “inactive”.
With `COC(=O)C1=CCCN(C)C1` the Potency was “inactive”.
For `NC(=O)O`, the Potency was “inactive”.
In the case of `CCCCCCI`, the Potency is reported as “inactive”.
For `C#CCN1C(=O)COc2cc(F)c(N3C(=O)C4=C(CCCC4)C3=O)cc21`, the Potency was “inactive”.
In the case of `Cc1ncc2n1-c1ccc(Cl)cc1C(c1ccccc1F)=NC2`, the Potency is reported as 11.9 µM (active).
With `Cc1cc(C)c(C(=O)P(=O)(C(=O)c2c(C)cc(C)cc2C)c2ccccc2)c(C)c1` the Potency was “inactive”.
In the case of `OC(c1ccc(F)cc1)(c1cncnc1)c1ccccc1Cl` (stereo not given), the Potency is reported as “inactive”.
With `Oc1c(Cl)cccc1Cl` the Potency was “inactive”.
With `COP(=S)(OC)Oc1c(Cl)cc(C)cc1Cl` the Potency was “inactive”.
In the case of `C(CCOCC1CO1)COCC1CO1` (stereo not given), the Potency is reported as “inactive”.
In the case of `N#CC(CCc1ccc(Cl)cc1)(Cn1cncn1)c1ccccc1` (stereo not given), the Potency is reported as 61.1 µM (active).
In the case of `COc1cc(OC)nc(NC(=O)NS(=O)(=O)c2ncccc2C(=O)N(C)C)n1`, the Potency is reported as “inactive”.
For `COc1ccc2c(c1OC)CN1CCc3cc4c(cc3C1C2)OCO4` (stereo not given), the Potency was “inactive”.
In the case of `COC(=O)c1ccccc1S(=O)(=O)NC(=O)N(C)c1nc(C)nc(OC)n1`, the Potency is reported as “inactive”.
With `CCN(CC)C(C)C(=O)c1ccccc1` (stereo not given) the Potency was “inactive”.
In the case of `N#CC(Cl)(Cl)Cl`, the Potency is reported as “inactive”.
For `Cc1ncc(CNC(=O)N(CCCl)N=O)c(N)n1`, the Potency was “inactive”.
For `O=CNC(N1CCN(C(NC=O)C(Cl)(Cl)Cl)CC1)C(Cl)(Cl)Cl` (stereo not given), the Potency was “inactive”.
For `CNNC`, the Potency was “inactive”.
In the case of `Nc1ccccc1Cl`, the Potency is reported as “inactive”.
For `C#C[C@]1(O)C=C[C@H]2[C@@H]3CCC4=CC(=O)CC[C@@H]4[C@H]3CC[C@@]21CC`, the Potency was “inactive”.
For `ClC(Cl)(Cl)C(Cl)(Cl)Cl`, the Potency was “inactive”.
With `O=[N+]([O-])c1ccc(CBr)cc1` the Potency was “inactive”.
For `BrCCCCCCBr`, the Potency was “inactive”.
For `O=C(CCCN1CCC(n2c(=O)[nH]c3ccccc32)CC1)c1ccc(F)cc1`, the Potency was “inactive”.
For `CCOP(=S)(OCC)SCSc1ccc(Cl)cc1`, the Potency was “inactive”.
With `COC(=O)c1c(C(F)F)nc(C(F)(F)F)c(C2=NCCS2)c1CC(C)C` the Potency was “inactive”.
In the case of `OC(Cn1cncn1)(c1ccc(F)cc1)c1ccccc1F` (stereo not given), the Potency is reported as “inactive”.
For `O=C(O)c1ccc2[nH]cc(CCCCN3CC=C(c4ccccc4)CC3)c2c1`, the Potency was “inactive”.
With `CC(CC(C#N)(c1ccccc1)c1ccccc1)N(C)C` (stereo not given) the Potency was “inactive”.
For `COP(=S)(OC)Oc1ccc(S(N)(=O)=O)cc1`, the Potency was “inactive”.
In the case of `COP(N)(=S)Oc1ccccc1C(=O)OC(C)C` (stereo not given), the Potency is reported as “inactive”.
With `Cc1cccc(C#N)c1` the Potency was “inactive”.
With `Cc1ncsc1CCCl` the Potency was “inactive”.
For `ClC(Cl)Br`, the Potency was “inactive”.
In the case of `C[N+](=O)[O-]`, the Potency is reported as “inactive”.
With `CCN(CC)C(=O)[C@@H]1C=C2c3cccc4[nH]cc(c34)C[C@H]2N(C)C1` the Potency was “inactive”.
In the case of `ClC(Cl)C(Cl)Cl`, the Potency is reported as “inactive”.
With `O=[N+]([O-])c1cccc2cccnc12` the Potency was “inactive”.
